These results are taken from PubChem BioAssay (NCATS).

Where “and” joins values, the source holds several entries; their conditions need not be identical. Equal values may be shown once. Records with an inconclusive call do not appear. Values without a mark were called inactive. Calls of active or inactive are those of the source. The call rests on the fitted dose curve; in most records, active means well fitted inhibition curve with a large enough effect; inconclusive means small, poorly fitted or top-dose-only effect; inactive means flat fitted curve, though single readings scatter.

In one test the test system is CRL-7250. In words: Cytotoxic Profiling of Annotated Libraries Using Quantitative High-Throughput Screening (AID 1296008). On max response: on the % scale 0 is the no-effect control and ±100 the full control effect. As to conditions: Five cell lines viability, CellTiter-Glo ATP luminescence, 48-72 h; max response: active compounds read low. A digest of the protocol:
(§1)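 Compounds were pin-transferred onto cells and incubated 48 or 72 hr at 37 degree Celsius, 95% humidity. CellTiter-Glo was added, plates sat 10 min at room temperature, then ATP-coupled luminescence was imaged as the viability read-out.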
A general note: In ATP-based viability assays light output follows the ATP content of the culture.

In the next test the test system is HEK293. Described as above. As to conditions: Five cell lines viability, CellTiter-Glo ATP luminescence, 48-72 h; max response: active compounds read low. A digest of the protocol:
as §1

The subject of test [1] is HaCat. The description is as above. As to conditions: Five cell lines viability, CellTiter-Glo ATP luminescence, 48-72 h; max response: active compounds read low. Put shortly:
as §1

In another test the test system is KB-3-1. Described as above. As to conditions: Five cell lines viability, CellTiter-Glo ATP luminescence, 48-72 h; max response: active compounds read low. Put shortly: as §1
A further test has as its system NIH3T3. Described as above. The conditions noted are these: Five cell lines viability, CellTiter-Glo ATP luminescence, 48-72 h; max response: active compounds read low. Put shortly: as §1
In test [2] the test system is HACAT. In words: qHTS assay to identify novel small-molecules to repurpose for Merkel cell carcinoma treatment (AID 1296009). On activity change, negative = cytotoxicity: on the % scale 0 is the no-effect control and ±100 the full control effect. As to conditions: MCC and control cell lines, CellTiter-Glo viability, 72 h. Put shortly:
(§2)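 qHTS format: cells treated with library compounds in DMSO across 8 (NPC) or 11 (MIPE) concentrations. Readout after 72 hr at 37 degree celsius was CellTiter-Glo luminescence.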

In another test the test system is HEK293T. The test is described as above. As to conditions: MCC and control cell lines, CellTiter-Glo viability, 72 h; at 44.8 µM (top of the series) unless noted. Put shortly: as §2
The test system of a further test is MCC-13. The description is as above. As to conditions: MCC and control cell lines, CellTiter-Glo viability, 72 h; series mostly up to 46 µM. A digest of the protocol:
as §2

In the next test the test system is TAB165. The test can be described thus: qHTS profiling for inhibitors of Plasmodium falciparum proliferation (AID 504749). Further: potency means the concentration at half of the fitted maximal effect. As to conditions: P. falciparum in erythrocytes, SYBR Green DNA, 72 h; series mostly up to 28.7 µM. Put shortly: (§3)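 Parasite proliferation within erythrocytes, 72 h exposure. Endpoint: SYBR Green I fluorescence after overnight lysis at room temperature. Controls: 0.29 uM artemisinin, DMSO.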
On the technique in general: Quantitative high-throughput screening tests each substance at several concentrations.

Another test relates to W2. The test is described as above. As to conditions: P. falciparum in erythrocytes, SYBR Green DNA, 72 h; series mostly up to 28.7 µM. A digest of the protocol:
as §3

Where [3] appears, read: at 44.8 µM (top of the series) unless noted.
Further: nearly all actives have a fitted effect of over 60% in size.

In the case of `N[C@@H](CSSC[C@H](N)C(=O)O)C(=O)O`, the compound was called inactive in the test on CRL-7250, in the test on HEK293 and in the test on HaCat [1]. Besides, the max response is 4.84% in the test with KB-3-1 and 0.783% with NIH3T3. Further, the outcome in the test with HACAT [2] (setting [3]) and in the test with HEK293T was “inactive [at 0.588 µM]” in each case. Further, in the test with MCC-13, the activity change, negative = cytotoxicity is 4.94% [at 0.597 µM].

For the compound `Cc1cccc(Nc2cc(Cl)nc(SCC(=O)O)n2)c1C`, the Potency entry with TAB165, with W2 and with MCC-13 was “inactive” in each case. Moreover, the max response was 0.443% and 0.95% in the test on CRL-7250; 1.85% and -1.17% in the test with HEK293; 1.74% in the test with HaCat [1]; 6.42% and 8.75% with KB-3-1; -16.8% and 0.675% in the test on NIH3T3. Besides, the outcome in the test on HaCat [1] and with HACAT [2] (setting [3]) was inactive.

For the compound `Nc1nc2c(ncn2CCC(CO)CO)c(=O)[nH]1`, the Potency entry with TAB165, in the test with W2 and in the test with MCC-13 was “inactive” in each case. Besides, the max response in the test on CRL-7250 was -22.4% and -4.66%; in the test with HEK293, -4.76% and -4.47%; in the test on KB-3-1, 13.5% and 1.71%; in the test with NIH3T3 it was 1.75%. Further, the call in the test with HaCat [1], with NIH3T3 and with HACAT [2] (setting [3]) was inactive.

Take `OC[C@H]1O[C@@H](O[C@@H]2[C@@H](CO)O[C@](O)(CO)[C@H]2O)[C@H](O)[C@@H](O)[C@H]1O`: the max response in the test with CRL-7250 was -1.41%; in the test on KB-3-1, -20%; in the test on NIH3T3 it was 4.19%. For the same compound, the call in the test with HEK293, in the test with HaCat [1], in the test with HACAT [2] (setting [3]) and in the test on HEK293T was inactive. The Potency entry in the test on MCC-13 was “inactive”.

Turning to `O=C(CCCN1CCN(c2ccccn2)CC1)c1ccc(F)cc1`, the Potency entry with TAB165, with W2 and in the test with MCC-13 was “inactive” each time. For the same compound, the max response with CRL-7250 is -29%; in the test with HEK293 it was -14.9%; in the test with HaCat [1] it was -5.51% and 4.13%; in the test on KB-3-1 it was 7.83% and 2.47%; in the test on NIH3T3, -7% and 0.386%. The call in the test on CRL-7250 was inactive.

Consider `C[C@@H]1CN(c2c(F)c(F)c3c(=O)c(C(=O)O)cn(C4CC4)c3c2F)C[C@H](C)N1`, for which the Potency entry in the test on TAB165, with W2 and with MCC-13 was “inactive” each time. For the same compound, the max response with CRL-7250 is -3.49% and -4.42%; in the test with HEK293 it was -18.5% and -5.83%; in the test on KB-3-1, -12.7%; in the test on NIH3T3, -2.2% and -0.725%. For the same compound, the outcome in the test on HaCat [1], with KB-3-1, in the test with HACAT [2] (at 9.27 µM (top of the series)) and with HACAT [2] (at 17.4 µM (top of the series)) was inactive.

Regarding `C[C@@H]1C[C@H]2[C@@H]3C[C@H](F)C4=CC(=O)C=C[C@]4(C)[C@@]3(F)[C@@H](O)C[C@]2(C)[C@@]1(O)C(=O)CO`, the max response in the test with CRL-7250 was -4.29%; in the test with HEK293 it was -7.17%; in the test with HaCat [1], -8.88% and 2.84%; in the test on KB-3-1 it was 18.2%; with NIH3T3 it was -2.74% and -3.01%. In addition, the compound was classed as inactive in the test on CRL-7250, in the test on HEK293, in the test on KB-3-1 and with HEK293T. Also, the Potency result in the test with MCC-13 is “inactive”.

Turning to `CNC(=O)Oc1ccc2c(c1)[C@]1(C)CCN(C)[C@@H]1N2C`, the figures for the Potency with TAB165 and in the test on W2 were 1.58 µM (active) and 1.51 µM (active), respectively. In addition, the call in the test on CRL-7250, in the test with HEK293, in the test with HaCat [1], with KB-3-1, in the test on NIH3T3 and with HACAT [2] (setting [3]) was inactive. Further, the compound was called inactive with HEK293T. In addition, the results for the max response with HaCat [1], in the test on KB-3-1 and with NIH3T3 were -0.257%, -5.47% and -4.44%, respectively. Besides, in the test with MCC-13, the Potency result is “inactive”.

For `CN1CCOC(c2ccccc2)c2ccccc2C1` (stereo not given), the max response in the test on CRL-7250 is 2.8%; in the test on HEK293, -2.69%; in the test on HaCat [1] it was -15.1% and -5.19%; in the test with KB-3-1, -9.99% and 4.82%; in the test with NIH3T3, 2.98%. In addition, the outcome in the test on CRL-7250, in the test with HEK293, with NIH3T3 and in the test with HEK293T was inactive. Besides, the Potency result with MCC-13 was “inactive”.

For the compound `CC(=O)NC(Cc1ccccc1)C(=O)O` (stereo not given), the Potency entry in the test with TAB165 and with MCC-13 was “inactive” each time. Besides, the max response in the test with CRL-7250 was 2.75%; in the test on HEK293 it was 1.21% and -5.41%; in the test with HaCat [1], -9.27%; in the test on KB-3-1, 1.12% and 4.36%; with NIH3T3, 0.258% and -10.1%. Further, the result in the test on CRL-7250 and in the test on HaCat [1] was inactive. The outcome in the test with HACAT [2] (setting [3]) was “inactive [at 92 µM]”.

On to `OCC(O)CN1CCN(c2ccccc2)CC1` (stereo not given), for which the Potency entry in the test on TAB165, in the test with W2 and with MCC-13 was “inactive” in each case. In addition, the max response in the test on CRL-7250 was 0.497% and 1.49%; in the test with HEK293 it was -1.21%; with HaCat [1] it was -30%; with KB-3-1, -6.94% and 8%; with NIH3T3, -1.52%. Also, the result in the test on HEK293, in the test on NIH3T3 and with HEK293T was inactive.

In the case of `O=c1[nH]cnc2c1ncn2[C@@H]1O[C@H](CO)[C@@H](O)[C@H]1O`, the max response in the test on CRL-7250 was -10.1% and -4.73%; in the test with HEK293, 3.98%; in the test with KB-3-1, 7.98%; with NIH3T3, 0.16%. For the same compound, the compound was called inactive with HEK293, with HaCat [1], with KB-3-1, in the test on NIH3T3, with HACAT [2] (setting [3]) and in the test with HEK293T. Moreover, the Potency result with MCC-13 is “inactive”.

Consider `NS(=O)(=O)c1cc2c(cc1C(F)(F)F)NC(Cc1ccccc1)NS2(=O)=O` (stereo not given), for which the max response is -4.39% in the test on CRL-7250 and -0.539% in the test on KB-3-1. The call in the test with HEK293, with HaCat [1], with NIH3T3, in the test with HACAT [2] (setting [3]) and with HEK293T was inactive. Also, the Potency entry in the test on MCC-13 is “inactive”.

As for `CC(C)(C)C(=O)C(Oc1ccc(Cl)cc1)n1ccnc1` (stereo not given), the Potency in the test with TAB165 was 7.08 µM (active); in the test on W2, 6.01 µM (active). The max response in the test with CRL-7250 is -7.22%; in the test with HaCat [1], -9.75%; in the test on KB-3-1, -11% and -12.3%; in the test on NIH3T3 it was -7.83%. The call in the test on CRL-7250, in the test on HEK293, in the test with HaCat [1], with NIH3T3, in the test with HACAT [2] (setting [3]) and with HEK293T was inactive. For the same compound, the Potency entry in the test with MCC-13 was “inactive”.

As for `C[C@]12CC[C@@H]3c4ccc(O)cc4CC[C@H]3[C@@H]1CC[C@@H]2OC(=O)CCC1CCCC1`, the max response is -19.6% in the test with CRL-7250; -8.4% in the test with HEK293; -5.64% and 15.4% in the test with KB-3-1; 2.8% with NIH3T3. Also, the compound was classed as inactive in the test on CRL-7250, with HaCat [1] and in the test on HACAT [2] (setting [3]). In the test on MCC-13, the Potency entry is “inactive”.
